Over roughly 33,000 sequences, “e-score” has its median near -0.038; the highest 2% begin near 0.33. The entries come from a sample that favours the highest values as a whole.
target: T1, GST-Rok-C97-191 (Bacillus subtilis subsp. subtilis str. …, UniProt O34857 97-191); assay: protein binding microarray; Rok is a gene silencer of Bacillus subtilis; high values mean tight binding; conditions: protein: recombinant; tags: GST (pTH5325, pDEST15-Magic modified); dsDNA, one strand shown
T1 sequence: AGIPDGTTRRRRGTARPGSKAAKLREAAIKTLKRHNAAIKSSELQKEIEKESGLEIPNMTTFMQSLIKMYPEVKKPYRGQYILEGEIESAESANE
In short: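 Every oligonucleotide joins a 25-mer constant primer to a 35-mer variable part drawn from a de Bruijn sequence of order 10, so each non-palindromic 8-mer appears at least 32 times and each palindromic 8-mer 16 times. The preference for every 8-mer is reported as a unitless, rank-based enrichment score (E-score). This score spans 0.5 for the most favored 8-mer to −0.5 for the most disfavored.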

Sequence | binding signal [E-score]
AGAAAACA | 0.0817
TAGACCCA | 0.00211
GACCATAA | 0.0376
TCGATCAA | 0.27
ATTGATAA | 0.243
ACATCGAA | 0.0242
AAATTTAC | 0.38
AACCGATA | 0.108
GCTATATA | 0.355
ACATATGA | 0.00179
ATGTATAG | 0.264
CTTCTATC | 0.241
CACCGATA | 0.152
GGCATACC | 0.00482
CAATATTC | 0.186
TGGCTGAA | 0.00639
GAAATGTC | 0.165
GATTTCTA | 0.357
GGGAAGGA | -0.18
CACTAATA | 0.33
GAAGGCTA | -0.0559
ACTACTGC | 0.113
ATCTCTAA | 0.106
TCATCTAA | -0.0045
GACTAGCA | 0.101

Sequence | binding signal [E-score]
AAAACTTG | -0.0585
AGCATAAA | 0.179
GTAGATAC | 0.381
AAGACCAA | -0.0146
GTACAGTA | 0.283
ACGGAAGG | -0.162
GGTAATCA | -0.186
ATTCGACC | -0.138
AGAGATAC | 0.166
AGAAACTA | 0.377
CTAGATAC | 0.204
AGCGCTCA | 0.00935
CATCTAAA | 0.111
CAAACTTA | 0.101
AAGTATAA | 0.187
CTTATATC | 0.117
TCATGGAA | -0.0558
ACGGGACT | 0.158
AATGATGC | 0.103
AGTACTAA | 0.277
AAAATCTG | 0.00361
CCTAATAA | -0.00276
GGCGACTA | -0.103
CAGCTAAA | 0.0943
ATATTATA | 0.379

Sequence | binding signal [E-score]
ACCAACTA | 0.161
ATTAATTC | 0.147
GACAGACA | -0.102
CTATATAA | 0.359
AAACTATG | 0.229
AAGAGAGA | -0.188
GACAGCGA | -0.193
AGACTACA | 0.0455
CTGCTCCA | -0.00585
TATACATA | 0.401
ATACATAT | 0.377
GACTTCTA | 0.111
AAAGATAA | 0.33
ACTACAAT | 0.329
AAGCGGAC | -0.0303
ACGTATAT | 0.373
AGGTAATG | 0.113
ACTACATC | 0.334
ACTACTAG | 0.361
CAATTACC | 0.0477
GCATAGAC | -0.0624
CATTAACC | -0.0128
GATTATAC | 0.238
CTAATAGA | 0.252
ACATTGCA | 0.0494

Sequence | binding signal [E-score]
AATATACT | 0.367
CGGTAGAC | -0.0972
ATACTGTA | 0.334
ACTAAACC | -0.0801
ATAGTAGG | 0.329
TAGTAATA | 0.403
ATTATACA | 0.333
GCCTTCGC | -0.0744
AAAGTACG | 0.192
TAAAACTA | 0.334
CGATAGTA | 0.382
AAATACTG | 0.283
AAATTCTA | 0.379
CTATTGTC | -0.0498
AAGCTTGC | -0.0667
GACGTATA | 0.174
CTAGACCA | -0.196
GGTATCTA | 0.23
TCATGAAA | 0.0251
CTAAAATA | 0.295
AAATACGT | 0.343
CAAAATAG | 0.333
CCACTATA | 0.219
CATGGTGC | -0.16
ACTAATTA | 0.444

Sequence | binding signal [E-score]
GATATAAA | 0.34
ACATGCGG | 0.0405
GGCATTCA | -0.0675
GTTAACTA | 0.376
ATTACCAC | 0.181
ATATAAAG | 0.135
CGGTAAAC | 0.0274
ATATATAT | 0.443
AACAACTT | 0.144
GAACCGAA | 0.00912
AGTATCGA | 0.174
CTAGTAGC | 0.251
GGTATAAC | 0.266
AATTAGAA | 0.202
GGTAACGA | 0.0496
AACTAGAG | 0.0733
AACACCCA | -0.114
CAGATATA | 0.195
CGTAACTA | 0.314
AATAACCG | 0.184
GCTAGCCA | 0.153
GTATATAA | 0.285
ATTCCGGG | -0.0619
AACTACGT | 0.338
ATTACGCC | -0.0244

Sequence | binding signal [E-score]
GGTATAGA | 0.221
GCTAGTAC | 0.184
AAATACCA | 0.286
GCATATAC | 0.18
GAACCTAC | 0.198
CGTAGTTC | 0.213
GTAACCAA | 0.000641
ACATGACC | 0.104
GTAGATAA | 0.397
AGCGGCAC | -0.177
AGCAATTC | 0.115
CTCTTAGA | -0.0403
CGGAATTC | 0.0787
AAGTACTC | 0.146
CATCTACC | 0.222
AGGTAGAT | 0.36
AAGTAAGT | 0.263
CTACAGTA | 0.235
CGGCACTA | 0.0999
ATATATAA | 0.449
AACGTGGC | -0.0901
ACAAATAA | 0.246
AACCATAA | 0.0116
AGTCTTGC | 0.0754
GAGTATTA | 0.187

Sequence | binding signal [E-score]
AAGTAGTC | 0.226
AATTTGTA | 0.346
CTAAGTTA | 0.291
TAACCGTA | 0.169
ACAAAGTA | 0.275
CTCTACAA | 0.00826
AACTAATC | 0.129
AGAGTACT | 0.169
TGGCGAAA | 0.0439
AGATTAGC | 0.212
GCTACTCA | 0.0267
GACAAATA | 0.111
ACTTAAAG | -0.106
CTGTAATA | 0.334
AATATTCG | 0.307
CCTAGATC | 0.0939
CGCGGTAG | 0.00539
AAATAGCG | 0.13
CATATCGA | 0.0885
GGCTATAC | -0.00424
CTGTACAA | 0.0696
GGTTATTA | 0.0524
CAGTATGC | -0.144
AGATATCT | 0.355
ATATAGCG | 0.349

Sequence | binding signal [E-score]
CGGGACTA | 0.0767
AAACTAGT | 0.445
CAGTCTAA | -0.037
ACATATAT | 0.4
ACAAATAT | 0.337
AACTAGGG | -0.0014
CACATCTA | 0.151
AGCTACAC | 0.169
GAATAAAC | 0.0598
TATGACAA | -0.00238
AGATATAC | 0.221
AATCTAGG | 0.171
GGCTACTA | 0.0153
CACGGAAG | 0.00148
ACTATTAG | 0.263
AACTTATA | 0.345
ACGTTGAT | 0.0039
TGCGCGCA | 0.0584
CTGACATC | -0.162
GTATTAGA | 0.171
CCACAATA | 0.2
CGGCACTC | -0.0669
GCAATCCC | -0.104
TACAGGAA | 0.0535
GAGTTTCA | -0.0326

Sequence | binding signal [E-score]
AGAGTAGG | -0.15
AATTACAG | 0.249
GGAGTTTA | 0.0723
CGAGTTTC | 0.049
GACATATA | 0.307
TATAGTAA | 0.346
ACACTACG | -0.0248
TAGGGGGA | -0.143
AGTAGTGA | 0.121
ACATCTAG | 0.323
ACTAATTG | 0.189
AATAGCTA | 0.329
GAATAGTA | 0.325
CTACTACA | 0.366
ACTATTAA | 0.302
TACATATA | 0.349
GGACTATA | 0.0884
GGTACTAC | 0.233
CGAGCCTA | -0.0633
AATATAAC | 0.205

From PMC6212790, “How bacterial xenogeneic silencer rok distinguishes foreign from self DNA in its resident genome”
